Compound activity from PubChem.
Compounds with a hit are over-represented: about 19% of the library has one in this group of screens.
HepG2 tox: kills HepG2 cells in TGF-b inhibitor counter-screen. Potency, µM (titrated, usually from 46.1 µM), for inactives: at the top dose activity change, negative = cytotoxicity, hits mostly cytotoxic. 0.76% of 410,000 active. HepG2 CAGA-GFP viability, ATP luminescence, 18 h; note: potency is the fitted concentration of half-maximal effect
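CellTiter-Glo luminescence gave cytotoxicity after 18 hours at 37 degrees C. The cells were HepG2 CAGA-GFP in 1% FBS DMEM, stimulated with 500 pg/mL TGF-beta after compound addition. %Activity was normalised to no-cell wells (complete cell-killing) and DMSO (no toxicity), and curves were fitted and classified.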
TDP1 inh: inhibitors of human tyrosyl-DNA phosphodiesterase TDP1; Q9NUW8; recombinant TDP1, AlphaScreen DNA substrate cleavage; Potency, µM (top dose mostly 130 µM), without a hit: top-dose activity change, negative = inhibition, hits mostly inhibitors; 0.28% of 350,000 active; AID 485290; note: potency is the fitted concentration of half-maximal effect; % is set by controls: 0 for no effect and ±100 for the full control effect; nearly all actives have a fitted effect of over 40% in size
Target sequence (Q9NUW8 whole entry, looked up): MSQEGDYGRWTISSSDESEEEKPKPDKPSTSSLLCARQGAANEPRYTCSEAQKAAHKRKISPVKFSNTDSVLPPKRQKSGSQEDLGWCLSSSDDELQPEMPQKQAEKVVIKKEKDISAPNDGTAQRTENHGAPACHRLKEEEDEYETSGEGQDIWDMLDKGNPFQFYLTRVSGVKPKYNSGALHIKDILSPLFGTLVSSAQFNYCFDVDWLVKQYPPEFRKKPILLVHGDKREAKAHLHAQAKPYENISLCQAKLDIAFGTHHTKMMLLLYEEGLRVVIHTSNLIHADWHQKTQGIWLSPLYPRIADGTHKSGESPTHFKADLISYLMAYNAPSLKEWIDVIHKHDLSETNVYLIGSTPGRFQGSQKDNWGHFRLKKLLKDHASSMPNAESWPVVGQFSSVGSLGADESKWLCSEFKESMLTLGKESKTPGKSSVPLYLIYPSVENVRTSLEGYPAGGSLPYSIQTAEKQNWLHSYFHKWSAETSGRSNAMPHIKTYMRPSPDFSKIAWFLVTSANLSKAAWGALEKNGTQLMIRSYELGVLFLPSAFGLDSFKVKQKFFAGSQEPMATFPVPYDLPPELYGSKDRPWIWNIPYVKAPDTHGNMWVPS
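Tdp1 1 nM final; 15 min RT w/ cpd; substrate 15 nM, 5 min; beads 10 ug/ml, 10 min; AlphaScreen read. Neg ctrl: no enzyme.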
DT40 TDP1 no CPT: qHTS for Inhibitors of human tyrosyl-DNA phosphodiesterase 1 (TDP1): qHTS in cells in absence of CPT; DT40 Tdp1-/- hTDP1 cells, no CPT, ATP luminescence, 48 h; Potency, µM (doses to about 46.2 µM), inactives show top-dose activity change, negative = growth inhibition, most hits filed as inhibitors; 15% of 420,000 active; AID 686978, 2013; note: potency is the fitted concentration of half-maximal effect; % is set by controls: 0 for no effect and ±100 for the full control effect; nearly all actives have a fitted effect of over 55% in size
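Chicken DT40 Tdp1-/- cells complemented with human TDP1, screened without camptothecin (DMSO vehicle only), 400 cells/well. Compounds pin-transferred, cells incubated at 37 °C for at least 48 hr. Growth read as ATP-dependent luminescence (CellTiter-Glo, 30 min at RT).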
TDP1 cell CPT: DT40-hTDP1 cell growth loss with CPT | chicken DT40 Tdp1-/-;hTDP1 cells + 20 nM CPT, ATP luminescence, 48 h | Potency, µM (series often up to 46.2 µM), without a hit: at the top dose activity change, negative = growth inhibition, most hits filed as inhibitors | 12% of 420,000 active; note: potency is the fitted concentration of half-maximal effect; % is set by controls: 0 for no effect and ±100 for the full control effect; nearly all actives have a fitted effect of over 55% in size
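Cell growth measured by CellTiter-Glo luminescence after a minimum 48 h, 37 C compound exposure with 20 nM CPT in Tdp1-knockout DT40 cells stably expressing hTDP1, seeded 400/well; qHTS titration format.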
TGFb inhibitor: TGF-b pathway inhibition; HepG2 CAGA-GFP TGF-b/SMAD3 reporter, GFP fluorescence, 18 h; TGF-beta stimulated, 500 pg/mL final; Potency, µM (series often up to 46.1 µM), inactives show at the highest dose activity, negative = inhibition, usual class: inhibitors; 1.2% of 410,000 active; AID 588855; note: potency is the fitted concentration of half-maximal effect; % is set by controls: 0 for no effect and ±100 for the full control effect; nearly all actives have a fitted effect of over 65% in size
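Cell-based qHTS in HEPG2 carrying a CAGA-GFP Smad reporter; compounds added before 500 pg/mL final TGF-beta, 18 h incubation at 37 degrees C, GFP fluorescence quantified per cell by imaging cytometry.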
IL-1B inflam inh: inflammasome signaling inhibition, IL-1 beta readout. 4.7% of 360,000 active. THP-1 LPS/ATP IL-1B secretion, AlphaLISA, 16 h; active compounds read low. activity change, % at 57.5 µM; in the data active = activity change below about -50%; inconclusive = mostly about -30% to -49%; note: % is set by controls: 0 for no effect and ±100 for the full control effect
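Secreted IL-1B measured by AlphaLISA bead assay after 16 h compound exposure of THP-1 cells; compounds (final up to 57.5 uM) added 1 h before LPS (250 ng/mL) and ATP (1.25 mM) stimulation; lower signal means less secretion.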
* = called active by the depositor; u = inconclusive; x = not tested or not shown; [ ] = dose if it differs, or a comment. Unless noted, calls come from the whole dose curve; as a rule, active = well fitted curve in the direction sought with a large enough effect; inconclusive = small, poorly fitted or top-dose-only effect, or another doubt; inactive = no such curve, though single readings can be large; an effect the other way counts as inactive or inconclusive.

SMILES	HepG2 tox	TDP1 inh	DT40 TDP1 no CPT	TDP1 cell CPT	TGFb inhibitor	IL-1B inflam inh
CCCCN1CC[C@H]2C=CC[C@@H](C(=O)NCc3cccnc3)[C@H]2C1=O	-1%	x	5%	2%	-4%	x
Cc1nn2c(=O)cc(COC(=O)c3ccccc3NC(=O)C3CCCCC3)nc2s1	2%	-6%	1%	7%	-6%	x
COC(=O)c1ccc(COc2cc(C)ccc2C)o1	-34%	x	-2%	1%	16%	13
COc1ccc(CN2CCc3c(c(=O)n4ncc(C(=O)N5CCN(c6ccc(F)cc6)CC5)c4n3C)C2)cc1	-30%	4%	1.8µM*	2.3µM*	u	x
CCC(=O)N1CCc2cc(OC)c(OC)cc2C1COc1ccccc1OC (centres undefined)	-2%	5%	u	u	25%	3
CN(C)C(=O)CCc1ccc2c3c([nH]c2c1)[C@]1(CCc2ccccc2)[C@@H](C(=O)N2CCCCC2)C[C@H](CC(=O)NCc2ccco2)C(=O)N1CC3	5%	1%[56.1 µM]	u	-13%	5%	-22
CC(/C=C1\SC(=Nc2cccnc2)NC1=O)=C\c1ccccc1	1%	0%	2.9µM*	4.1µM*	-21%	-12
C[C@@H]1CCCCO[C@@H](CN(C)CC2CC2)[C@@H](C)CN([C@H](C)CO)C(=O)c2cc(N(C)C)ccc2O1	-5%	x	10%	22%	-1%	16
Cc1ccc2oc(C(=O)Nc3cccc(Cl)c3)cc(=O)c2c1	0%	9%	-16%	-14%	0%	x
CCCCCSc1nnc2c(n1)OC(c1ccc(C)s1)N(C(C)=O)c1ccccc1-2 (centres undefined)	-65%	6%	8.2µM*	18µM*	u	x
Nc1nc(NCCOCCO)nc(N2CCCCCC2)c1[N+](=O)[O-]	-6%	x	-18%	-1%	0%	10
COc1ccccc1CCn1cnc(C)c1CC(C)C	x	x	6.5µM*	12µM*	x	4
COc1cccc(C2c3[nH]c4ccccc4c3C[C@H]3C(=O)N(c4ccccc4C(=O)N4CCC(C(=O)O)CC4)C(=O)N23)c1 (some centres undefined)	-1%	x	5%	4%	0%	26
COc1cc(C(O)c2nc(-c3cccc(C(F)(F)F)c3)cs2)ccc1F (centres undefined)	11µM*	x	u	16µM*	13µM*	u
O=C(CC1C[C@H](C(=O)N2CCCCC2)[C@@]2(CCc3ccccc3)c3[nH]c4ccccc4c3CCN2C1=O)NCc1ccco1 (some centres undefined)	-41%	4%	21µM*	13µM*	-3%	-60*
CC(=O)NCCNC(=O)C1(C)Cc2c(-c3ccccc3)ccnc2O1 (centres undefined)	-7%	x	-13%	-15%	5%	8
CCCOc1ccc(C(=O)Nc2ccc(NC(=O)c3ccccc3)c(C)c2)cc1	-13%	0%[12.3 µM]	16µM*	u	12%	x
O=C(Nc1ccccc1N1CCCCC1)c1ccc(F)c(S(=O)(=O)N2CCOCC2)c1	0%	0%	21µM*	16µM*	2%	21
COc1ccc(NC(=O)CCN2CCN(CCO)CC2)c(OC)c1	-37%	x	-11%	-10%	2%	x
Cc1ccc(NC(=O)Cn2c(=O)n(Cc3nc(C)no3)c(=O)c3cc4c(cc32)OCO4)c(C)c1	1%	6%	-15%	-12%	13%	x
O=c1[nH]cnc2c1ncn2[C@H]1C[C@H](O)[C@@H](CO)O1	-2%	0%	u	13µM*	0%	x
Cc1ccc2[nH]c(CCN(C)C)c(CN3CCOCC3)c2c1	-2%	0%	u	21µM*	2%	-24
O=C(NCCc1ccccc1)c1c2c(nc3ccccc13)C(=O)N(C1CCCCC1)C2	-12%	5%	18µM*	12µM*	15%	x
CC(C)(O)C#Cc1ccc(CN2CCN(CCc3ccccc3)C(CCO)C2)s1 (centres undefined)	-20%	3%	u	u	-15%	20
O=C(/C=C/NNC(=O)c1ccccc1)c1ccc([N+](=O)[O-])cc1	-49%	-3%	9.2µM*	6.5µM*	u	129
SMILES	HepG2 tox	TDP1 inh	DT40 TDP1 no CPT	TDP1 cell CPT	TGFb inhibitor	IL-1B inflam inh
O=C(O)CCn1c(C2CCCCC2)nc2ccccc21	0%	-5%	6%	0%	-1%	4
CCN(c1ccccc1)S(=O)(=O)c1ccc(OC)c(NC(=O)Cn2cnc3c2c(=O)n(C)c(=O)n3C)c1	21%	4%	u	u	2.8µM*	-13
COc1cc(CN2CCOc3ccc(CN4CCC(O)(c5cccnc5)CC4)cc3C2)ccc1F	x	x	u	7%[9.04 µM]	x	x
O=C(N=C1SC2CS(=O)(=O)CC2N1c1ccc(OC(F)(F)F)cc1)C1CC1 (centres undefined)	0%	5%	30%	-12%	11%	0
O=c1nc(N/N=C/c2ccccn2)cn[nH]1	-13%	5%	5.2µM*	5.2µM*	6%	160
CCCCN(C)CCNC(=O)c1c2c(nc3ccccc13)C(=O)N(C1CCCCC1)C2	-16%	10%	-28%	-21%	29%	x
COc1cccc(C(=O)C2CCCN(Cc3cccc(-n4nc(C)cc4C)c3)C2)c1 (centres undefined)	-39%	x	u	u	u	16
N=c1n(Cc2ccccc2)c2ccccc2n1CC(O)COc1ccccc1 (centres undefined)	-94%	0%	6.5µM*	7.3µM*	u	-88*
COCOCCn1cc(CN2CCS(=O)(=O)N(Cc3ccc(-c4ccc(F)cc4)cc3)C(CC(C)C)C2=O)nn1 (centres undefined)	-101%	x	15µM*	26µM*	u	-18
COc1ccc(CCNC(=O)c2ccc3nc(-c4ccco4)c(-c4ccco4)nc3c2)cc1OC	-42%	10µM*	21µM*	21µM*	2%	-53*
COCCNc1c2c(c(C#N)c3nc4ccccc4n13)CCCC2	-1%	5%	21µM*	26µM*	-6%	13
CCOC(=O)N1CCc2c(sc3c2c(=O)n(Cc2ccccc2)c(=O)n3Cc2ccccc2Cl)C1	6%	6%	u	u	0%	x
CN(c1ccccc1)S(=O)(=O)c1cccc(NC(=O)Cn2cnc3c2c(=O)n(C)c(=O)n3C)c1	-30%	5%	16µM*	23µM*	-25%	8
COc1ccccc1CC(=O)Nc1ccc2nc(N3CCC(C)CC3)cc(C)c2c1	-7%	-3%	u	-21%	-3%	x
COc1ccc(Nc2nc(Cl)nc(Nc3ccc(OC)cc3)n2)cc1	3%	1%	u	-6%	-12%	-24
O=C(Nc1ccc(Cl)cc1)c1ccc(CN2CCc3ccccc3C2)cc1	-23%	2%	-11%	u	u	-10
COc1cccc(CNS(=O)(=O)c2cc(-c3cc(C)no3)ccc2C(C)C)c1	-5%	0%	u	21µM*	u	-24
CCN(CC)CCC(c1ccc(OC)cc1)c1c(OC)cc(OC)c2c(C)cc(=O)oc12 (centres undefined)	18µM*	4%	x	x	u	x
COc1ccc(/C=N/NC(=O)CCn2nc(C)cc2C)cc1O	-6%	0%	8%	0%	5%	17
